# Assay results taken from PubChem BioAssay (EPA / NIEHS).
# Activity calls are given as the source filed them. Rule for the calls: active = hit-call score of the fitted dose curve at least 0.9, where 1 is the maximum; inactive = score below 0.9.
# Test: APR_HepG2_StressKinase_24hr: Apredica 24-hour HepG2 Assay for Stress Kinase (AID 2282922)
# Conditions: HepG2 stress kinase (phospho-c-Jun) imaging, actives raise or lower the signal
# Experimental: APR_HepG2_24hr is a cell-based, multiplexed-readout assay that uses HepG2, a human liver cell line, with measurements taken at 24 hours after chemical dosing in a 384-well plate.APR_HepG2_StressKinase_24hr is one of 10 assay component(s) measured or calculated from the APR_HepG2_24hr assay. It is designed to make measurements of enzyme activity, a form of enzyme reporter, as detected with fluorescence intensity signals by HCS Fluorescent Imaging technology.Data from the assay component APR_HepG2_StressKinase_24hr was analyzed into 1 assay endpoint. This assay endpoint, APR_HepG2_StressKinase_24hr, was analyzed with bidirectional fitting relative to DMSO as the negative control and baseline of activity. Using a type of enzyme reporter, measures of protein for gain or loss-of-signal activity can be used to understand the signaling at the pathway-level as they relate to the gene . Furthermore, this assay endpoint can be referred to as a primary readout, because this assay has produced multiple assay endpoints where this one serves a signaling function. To generalize the intended target to other relatable targets, this assay endpoint is annotated to the cell cycle intended target family, where the subfamily is stress response.
# Cells were treated with dimethyl sulfoxide (DMSO) as a solvent control at a final concentration of 0.5% v/v or with compounds in DMSO with a resulting final DMSO concentration of 0.5% v/v. Compound treatment was done at concentrations of 0.39, 0.78, 1.56, 3.12, 6.24, 12.5, 25, 50, 100, and 200 uM in duplicate on each plate. Cells were treated with compounds for 1, 24, or 72 hr. Carbonyl […] m-chloro-phenylhydrazone (CCCP) and taxol were used as positive controls for mitochondrial function and cytoskeletal stability, respectively; DMSO served as the negative control for this experiment. Cells were fixed by the direct addition of 50 uL formaldehyde in Hank's Balanced Salt Solution (HBSS) to a final concentration of 3.7%. After incubation in the fixation medium for 30 min at room temperature (293-298 K), cells were rinsed twice with HBSS and treated with cell permeabilization buffer (16 uL of 0.5% Triton X-100) for 10 min at room temperature (293-298 K) before labeling. For mitochondrial membrane potential and mitochondrial measurements, pre-fixed cells were incubated with 50 uL of MitoTracker Red CMXRos (Invitrogen) at a concentration of 250 nM for 30 min before fixation. In the remaining cases, post-fixed cells were labeled by incubation with a multiplexed mixture of primary antibodies in HBSS for 60 min at room temperature (293-298 K) to detect immunoreactivity of c-Jun (1:500), phospho-histone H3 (1:100), phospho-histone H2A.x (1:200), p53 (1:400), alpha-tubulin (1:200) and Hoechst 33342 (2 ug/mL). Cells were labeled for multiplexed imaging on two separate plates: a) Hoechst 33342, MitoTracker Red, phospho-histone H3, and alpha-tubulin, and b) Hoechst 33342, phospho-histone H2A.x, and c-Jun. A final rinse with HBSS (50 uL) was performed before analysis. The primary and secondary antibodies for the proteins were phospho-histone H3 (rabbit anti-phospho-histone H3 and FITC-donkey anti-rabbit IgG), phospho-histone H2A.x (mouse anti-phospho-histone H2A.x and FITC-donkey anti-mouse IgG), c-Jun (rabbit anti-phospho-c-Jun and Cy3-donkey anti-rabbit IgG), p53 (sheep anti-p53 and Cy5-donkey anti-sheep IgG), alpha-tubulin (mouse anti-alpha-tubulin and Cy5-donkey anti-mouse IgG). These antibodies are available as the CellCiphr HepG2 assay kit (Millipore).Digital images of each well were captured using a Cellomics ArrayScan VTI (Thermo Scientific Cellomics) (0.8 NA objective, 0.63x optical coupler, and XF-93 filter set) at 20x magnification. The images were acquired using the autofocus feature of the ArrayScan instrument, which entails the following steps. First, the camera focuses on channel 1 (Hoechst 33342), where nuclei are identified. Second, a Z offset of 1 um is used for capturing mitochondria (MitoTracker Red). […]
Compound,AC50,outcome
CCCCc1oc2ccccc2c1C(=O)c1cc(I)c(OCCN(CC)CC)c(I)c1,58.2 µM (active),–
CCCCCCCCCCCCCCC,–,inactive
OCC(CO)(CBr)CBr,–,inactive
CN(C)CCOC(c1ccccc1)c1ccccc1,–,inactive
CCCCC=O,–,inactive
Cc1[nH]nc2c1N=C(c1ccccc1Cl)c1cc([N+](=O)[O-])ccc1N2,19.8 µM (active),–
O=C(CCCN1CCC(O)(c2ccc(Cl)cc2)CC1)c1ccc(F)cc1,103 µM (active),–
CCCCCCCCCCCCOS(=O)(=O)O,–,inactive
N=C(N)c1ccc(OCCCCCOc2ccc(C(=N)N)cc2)cc1,–,inactive
CC(=O)Nc1ccc(O)cc1,–,inactive
CCCCC(CC)C(=O)O (centres undefined),–,inactive
CN(Cc1cnc2nc(N)nc(N)c2n1)c1ccc(C(=O)N[C@@H](CCC(=O)O)C(=O)O)cc1,–,inactive
O=C(c1ccccc1)c1ccccc1,–,inactive
CS(=O)(=O)c1ccc([C@@H](CC2CCCC2)C(=O)Nc2cnccn2)cc1Cl,–,inactive
